According to PubChem BioAssay AID504803 (The Scripps Research Institute Molecular Screening Center, 2011):
About 1,700 (0.5%) of roughly 340,000 compounds were called active. The full list was thinned out, with actives kept by preference. A number with no mark means an inactive call. Rule as the data show it: active = inhibition above about 36%; inactive = the rest.

Target: Serine protease HTRA1 (Homo sapiens) (UniProt Q92743)
Assay: inhibition of human HTRA1 peptidase – biochemical, fluorescence polarization, HTS, primary screen (AID 504803);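 also: 0% = enzyme with DMSO and 100% = wells lacking enzyme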
Conditions: recombinant HTRA1, FP-rhodamine activity-based probe, at 5.96 µM, active compounds read high

Sequence of Serine protease HTRA1 (Homo sapiens) (Q92743 whole entry, looked up): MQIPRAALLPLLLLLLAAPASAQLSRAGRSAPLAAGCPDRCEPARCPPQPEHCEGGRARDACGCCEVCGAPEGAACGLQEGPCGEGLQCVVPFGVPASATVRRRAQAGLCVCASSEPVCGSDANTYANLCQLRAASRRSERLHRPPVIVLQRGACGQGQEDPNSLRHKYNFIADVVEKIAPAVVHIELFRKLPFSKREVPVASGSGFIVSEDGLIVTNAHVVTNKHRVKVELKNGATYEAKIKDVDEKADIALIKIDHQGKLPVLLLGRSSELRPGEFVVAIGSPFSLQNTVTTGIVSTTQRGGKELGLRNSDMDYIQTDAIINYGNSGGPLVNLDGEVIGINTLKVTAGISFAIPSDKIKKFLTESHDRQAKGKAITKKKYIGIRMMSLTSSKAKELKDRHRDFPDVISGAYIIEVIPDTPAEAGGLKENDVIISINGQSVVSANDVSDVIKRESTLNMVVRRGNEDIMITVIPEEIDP

| Compound | inhibition |
| --- | --- |
| CC[C@@H]1Cc2cc(O)ccc2C2=C1c1ccc(O)cc1C[C@H]2CC | 44.3% (active) |
| Cc1c(NC(=O)COC(=O)/C=C/c2cccc(F)c2)c(=O)n(-c2ccccc2)n1C | -0.4% |
| O=C(CSc1ccc(Cl)cc1)NC1CC1 | 1.09% |
| COc1ccc(/C=C/C(=O)c2cc(Br)ccc(=O)c2O)cc1 | 61% (active) |
| Nc1cc(=O)c2[nH]cnc2[nH]1 | -44.6% |
| O[C@H]1C[C@H](c2ccc(Cl)cc2)N(Cc2cccs2)C[C@@H]1n1cc(C2CC2)nn1 | -46% |
| COc1ccc2c(c1)CCCO[C@]21O[C@H](CCO)C[C@H](O)[C@H]1O | -2.62% |
| NC(=O)NC(=O)C(OC(=O)CCNS(=O)(=O)c1ccccc1)c1ccccc1 (configuration not stated) | 36.7% (active) |
| Cc1cc(C(=O)COC(=O)C2CC2)c(C)n1-c1ccc(F)cc1 | 4.47% |
| CNC(=O)c1ccc(CN(C)C(=O)c2cc(C3CC3)nc3c2cnn3C(C)C)cc1 | -4.2% |
| Cc1c(CC(=O)N2CCN(C(=O)C3COc4ccccc4O3)CC2)c(=O)oc2c(O)c(O)ccc12 (configuration not stated) | 51.5% (active) |
| CC(=O)Nc1ccc(NS(=O)(=O)c2ccc3c(c2)NC(=O)CC(=O)N3)cc1 | 6.8% |
| C#Cc1cc(N2CCN(C(=O)c3ccoc3)CC2)n2nc(-c3cccc(Cl)c3)cc2n1 | -68.2% |
| NNc1cccc(C=Cc2ccccc2)cc1=O | 61.4% (active) |
| Cc1ccc(-c2nc3ccc(Cl)cn3c2Cc2ccccc2)cc1 | -74.4% |
| CC(C)CC1C(=O)N(Cc2cn(Cc3ccco3)nn2)CCS(=O)(=O)N1Cc1ccc(-c2ccc(Cl)c(Cl)c2)cc1 (configuration not stated) | -109% |
| Cc1ccn(CC(=O)NC2CCCN(Cc3ccccc3F)C2)n1 (configuration not stated) | 0.25% |
| O=C(c1cc(S(=O)(=O)N2CCOCC2)ccc1Cl)N1CCOCC1 | 2.81% |
| COc1ccc(C=C2CCC3C(CCCC34OCCO4)C2=O)cc1 (configuration not stated) | -8.69% |
| Cc1ccc(Nc2ccccc2N)cc1 | 47.8% (active) |
| CN1OC[C@@H]2CN[C@H](c3ccc(-c4ccccc4)cc3)C[C@@H]21 | -1.81% |
| Cn1c(CCN2CCN(c3ccccn3)CC2)nc2cc(NS(=O)(=O)c3ccc(F)cc3)ccc21 | -0.52% |
| Cn1c(SCC(=O)N/N=C/c2ccc(O)c(O)c2)nc2ccccc21 | 41.2% (active) |
| Cc1cccc(N2CCN(C(=O)c3ccccc3NC(=O)C3CCCCC3C(=O)O)CC2)c1 (configuration not stated) | 2.87% |
| COc1cccc(OC)c1C(=O)Nc1nnc(C(C)C)s1 | -2.63% |
| C[C@H](CO)N1C[C@H](C)[C@@H](CN(C)C(=O)c2cccc(F)c2)Oc2cc(-c3cncnc3)ccc2S1(=O)=O | 2.58% |

| Compound | inhibition |
| --- | --- |
| CC(OC(=O)c1ccc(NC(=O)CC#N)cc1)C(=O)Nc1ccc(S(=O)(=O)N2CCCC2)cc1 (configuration not stated) | -20% |
| CCOC(=O)Cc1ncccc1C(=O)Nc1ccc(OC(F)(F)F)cc1 | -0.74% |
| COc1ccc(NC(=O)COC(=O)C2COc3ccccc3O2)cc1 (configuration not stated) | -2.75% |
| CCN(CC)CCN(C(=O)c1ccc2c(c1)CCCC2)c1nc2c(OC)cccc2s1 | -19.6% |
| O=C(NCCS(=O)(=O)N1CCN(c2ccccc2)CC1)c1cc(=O)c2ccccc2o1 | 1.65% |
| CCOC(=O)NNc1cc(C(F)(F)F)ccn1 | -0.2% |
| C[C@H]1CN([C@@H](C)CO)C(=O)c2cc(C3=CCCCC3)cnc2O[C@@H]1CN(C)C(=O)Cc1ccccc1 | -0.1% |
| C[C@@H]1CN([C@@H](C)CO)S(=O)(=O)c2ccc(-c3ccc(C(=O)N(C)C)cc3)cc2O[C@@H]1CN(C)Cc1ccccc1C(=O)O | -0.74% |
| O=C1c2ccccc2C(=O)c2c1cccc2N1CCN(Cc2ccccc2)CC1 | 62% (active) |
| O=S(=O)(NCCNS(=O)(=O)c1ccccc1)c1ccccc1 | 4.81% |
| COc1cc2c(cc1OC)C(c1ccccc1Br)NC(=O)C2 (configuration not stated) | -6.31% |
| C[C@H](O)[C@@H]1C(=O)N2CCc3c([nH]c4ccccc34)[C@@H]2C[C@@H]1N(C)C(=O)Nc1ccc(F)cc1 | -1.56% |
| O=C(NN=Cc1ccccc1O)NN=Cc1ccccc1O | 25.9% |
| N#CC1(Nc2ccc3c4c(cccc24)CC3)CCCCC1 | 33.2% |
| C[C@@H]1CN([C@@H](C)CO)C(=O)c2cc(Br)cnc2O[C@H]1CN(C)Cc1ccc(-c2ccccc2)cc1 | -13.1% |
| Cc1ccc(C(=O)NC(C)C(c2cccs2)N2CCOCC2)cc1C (configuration not stated) | 1.64% |
| CCCCCCNC(=O)O[C@H]1CN(C(=O)OC(C)C)N(C(=O)OC(C)C)[C@@H]2CN(S(=O)(=O)c3ccc(C)cc3)C[C@]12O | -18.8% |
| CCOc1ccc(/C=N/NC(=O)CSc2ccccn2)cc1O | 9.01% |
| Cc1ccc([C@H]2N[C@]3(CCCN(CC4CCCCC4)C3=O)[C@H]3C(=O)N(Cc4ccccc4)C(=O)[C@@H]23)cc1 | -16.8% |
| C[C@@H]1CN([C@H](C)CO)C(=O)CCCn2nncc2CO[C@@H]1CN(C)S(=O)(=O)c1cccc(C#N)c1 | 4.09% |
| Cc1ccc(Nc2nc(-c3ccc(O)cc3O)cs2)nc1 | 37.1% (active) |
| CCC(CO)Oc1cc(NC(=O)c2ccc(Cl)cc2)c2ncn(C(C)C)c2c1 (configuration not stated) | 6.4% |
| CCn1c(SCC(=O)N/N=C/c2ccncc2)nc2ccccc21 | 4.65% |
| O=Nc1c(O)cc(O)c2ccccc12 | 42.4% (active) |
| CCC(CO)Oc1cc(NC(=O)c2cccc3ccccc23)c2ncn(C(C)C)c2c1 (configuration not stated) | -25% |
| CC(=O)Nc1ccc(S(=O)(=O)Nc2ccc(N3CCCCC3)cc2)cc1 | 52.4% (active) |

| Compound | inhibition |
| --- | --- |
| CC(C)CCOc1ccc(C(=O)Nc2cc(S(=O)(=O)N3CCOCC3)ccc2N2CCOCC2)cc1 | -7.89% |
| CCCn1c(C)cc(-c2csc(NC(=O)CCc3nc4ccccc4c(=O)[nH]3)n2)c1C | -3.91% |
| CCc1nnc(SCc2cccc(F)c2)nc1CC | -3.55% |
| N#Cc1ccc(OCC(=O)Nc2nc(-c3ccccn3)cs2)cc1 | 19.1% |
| CC(=O)Nc1ccc(S(=O)(=O)N2CCCC2C(=O)O)cc1 (configuration not stated) | 2% |
| COc1cccc(NC(=O)CN(C)C(=O)c2cc(Cl)nc3ccccc23)c1 | 0.82% |
| COc1ccc(N)cc1NC(=O)CN1CCOCC1 | -3.64% |
| C[C@H]1CN([C@@H](C)CO)C(=O)CCCn2cc(nn2)CO[C@@H]1CN(C)S(=O)(=O)c1cccs1 | 4.51% |
| Oc1ccc(CNc2ccccc2O)cc1 | 52.1% (active) |
| COc1ccc(NC(=O)N(C)C[C@H]2Oc3ncc(C#C[C@@H](C)O)cc3C(=O)N([C@H](C)CO)C[C@H]2C)cc1 | 6% |
| Cc1noc(C)c1S(=O)(=O)N(C)C[C@H]1OCCCC[C@@H](C)Oc2ccc(NC(=O)CCCN(C)C)cc2C(=O)N([C@H](C)CO)C[C@@H]1C | 1.73% |
| COCC1CCCCN1C(=O)c1cc(COc2ccc(C)c(C)c2)on1 (configuration not stated) | -4.09% |
| COc1ccc(-c2cc(C(=O)N/N=C/c3cccnc3)c3ccccc3n2)c(OC)c1 | -18% |
| Cc1cc(Cl)ccc1C(=O)C1CCCN(C(=O)c2ccc3c(c2)OCO3)C1 (configuration not stated) | -4.58% |
| CNC(=S)NNC(=O)c1sccc1OCc1ccccc1 | 5.29% |
| Oc1ccc(-c2nc3ccccc3nc2-c2ccc(O)cc2O)c(O)c1 | -7.06% |
| COc1ccc(CN2C(=O)C(CC(=O)NCCCCc3ccccc3)CC(C(=O)N3CCOCC3)=C2C)cc1 (configuration not stated) | 5.2% |
| CCOC(=O)CC(NC(=O)C1c2ccccc2Oc2ccccc21)c1ccc(C)cc1 (configuration not stated) | -3.25% |
| NC1=CC(=O)C(=O)c2cccnc21 | 38.3% (active) |
| Cc1ccc(NC(=O)CCNC(=O)c2ccc([N+](=O)[O-])cc2)cc1S(=O)(=O)N1CCOCC1 | 3.34% |
| CN1CCN(c2ccncc2S(=O)(=O)N2CCCC2)CC1 | 3.56% |
| O=C(CN1CCN(S(=O)(=O)c2cc(Cl)ccc2Cl)CC1)c1ccc(O)c(O)c1 | 39.9% (active) |
| C[C@@H]1CN([C@@H](C)CO)S(=O)(=O)c2ccc(C#Cc3cccc(F)c3)cc2O[C@H]1CN(C)S(=O)(=O)c1cn(C)cn1 | -25.7% |
| CCCN(CCC)C(=O)C1c2ccccc2Oc2ccccc21 | 38.1% (active) |
| COc1ccc(S(=O)(=O)Nc2ccccc2C(=O)N2CCCC2)cc1C | 1.39% |
